Assay outcomes (PubChem BioAssay)
This excerpt belongs to a sample that is enriched for hits.
Pf Dd2 growth = qHTS Primary assay for Inhibitors of Plasmodium falciparum Dd2 growth in vitro; P. falciparum Dd2 growth, SYBR Green, 72 h; Potency, µM (doses to about 28.9 µM), for the others: top-dose activity, negative = inhibition, most hits filed as inhibitors; 4.3% of 120,000 active; active means well fitted inhibition curve with a large enough effect;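 further: plate controls were DMSO vehicle for no effect and reference drug for full effect; nearly all actives have a fitted effect of over 65% in size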
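Infected erythrocytes (Dd2, 0.3% parasitemia, 2.5% hematocrit final) are added to compound in RPMI-1640/Albumax II medium, grown 72 h at 37C in low oxygen, then lysed with saponin/Triton-X containing SYBR Green and read by fluorescence.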
* marks the source's active call; other numbers are inactive results; i = inactive; [ ] = remark or other dose. Potency means the concentration at half of the fitted maximal effect.

SMILES	Pf Dd2 growth
COC(=O)[C@@H](C)NC(=O)[C@H]1CN(C(=O)c2ccc(N(C)C)cc2)CCN1S(C)(=O)=O	28%
COc1ccc(C(=O)N[C@@H]2CCC[C@@H]2C(=O)NCc2ccc(OC(F)(F)F)cc2)cc1	2%
CN(C)c1nc2c(c(=O)[nH]1)CCN(Cc1ccc(F)cc1Cl)CC2	1µM*
COc1ccc(-c2[nH]ncc2CN)cc1	-3%
CCC(=O)N1CCC(c2noc(-c3ccccc3)n2)C1 (stereo not given)	i[5.79 µM]
CC(C)(C)c1ccnc(N[C@H]2CO[C@H]3[C@@H]2OC[C@@H]3NC(=O)CCCC(=O)O)n1	-11%[44.1 µM]
Cc1ccc(C(=O)N2CCn3c(nnc3C3CCCNC3)C2)cc1 (stereo not given)	6%[44.1 µM]
COc1ccc(NC(=O)c2nnn(CC(=O)Nc3c(C)cc(C)cc3C)c2N)cc1OC	34%
